# The campaign covered roughly 310,000 compounds. About 14,000 (4.5%) showed an effect of 50% or more. The effect is printed as a negative number. What follows is part of a selection rich in strong results, with near analogues and random picks from the rest.
# Biological target: human ether-à-go-go-related gene (hERG) potassium channel (human, UniProt Q12809)
# Assay: primary screen, population patch clamp on CHO cells stably expressing hERG; higher = less effect of the substance
# 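Further: peak tail current of the secondary pulse compared with the same well before compound.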
# Sequence of human ether-à-go-go-related gene (hERG) potassium channel (Q12809 whole entry, looked up): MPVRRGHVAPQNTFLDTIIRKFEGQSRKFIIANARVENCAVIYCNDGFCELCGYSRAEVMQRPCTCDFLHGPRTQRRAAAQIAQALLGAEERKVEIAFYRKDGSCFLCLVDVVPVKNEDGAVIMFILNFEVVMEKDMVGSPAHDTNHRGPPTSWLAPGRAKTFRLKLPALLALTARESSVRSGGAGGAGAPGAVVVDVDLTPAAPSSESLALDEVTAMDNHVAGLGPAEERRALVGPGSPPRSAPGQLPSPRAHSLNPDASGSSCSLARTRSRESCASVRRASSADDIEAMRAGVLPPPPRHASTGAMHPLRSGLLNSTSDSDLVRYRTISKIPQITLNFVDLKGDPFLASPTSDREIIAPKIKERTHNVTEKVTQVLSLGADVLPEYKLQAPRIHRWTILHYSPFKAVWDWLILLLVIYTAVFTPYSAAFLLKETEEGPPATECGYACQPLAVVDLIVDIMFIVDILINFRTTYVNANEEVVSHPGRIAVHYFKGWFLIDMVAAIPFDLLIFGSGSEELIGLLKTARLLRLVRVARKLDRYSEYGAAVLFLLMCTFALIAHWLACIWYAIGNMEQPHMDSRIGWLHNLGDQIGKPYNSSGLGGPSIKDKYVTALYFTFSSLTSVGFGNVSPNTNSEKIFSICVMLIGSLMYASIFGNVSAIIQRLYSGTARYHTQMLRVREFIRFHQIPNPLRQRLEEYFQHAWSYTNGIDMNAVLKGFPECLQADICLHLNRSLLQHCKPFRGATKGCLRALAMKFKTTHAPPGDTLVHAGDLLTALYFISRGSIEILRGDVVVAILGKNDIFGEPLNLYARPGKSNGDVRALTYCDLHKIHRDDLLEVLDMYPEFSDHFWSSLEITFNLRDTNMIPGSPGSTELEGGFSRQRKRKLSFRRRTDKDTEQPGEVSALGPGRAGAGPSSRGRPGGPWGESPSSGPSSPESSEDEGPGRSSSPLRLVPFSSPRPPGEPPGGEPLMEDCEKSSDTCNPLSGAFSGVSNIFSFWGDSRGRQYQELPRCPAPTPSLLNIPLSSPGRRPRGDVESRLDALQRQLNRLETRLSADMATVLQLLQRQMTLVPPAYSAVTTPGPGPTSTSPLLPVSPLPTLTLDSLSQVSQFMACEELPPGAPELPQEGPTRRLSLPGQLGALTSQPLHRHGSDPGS
row,Compound,"hERG current change (%, negative = inhibition) at 10uM [%]"
1,CCN1C(=O)C2C(C1=O)N1C(c3cccs3)C3C(=O)N(CC)C(=O)C3N1C2c1cccs1 (stereo not drawn),15.7
2,O=C(COc1ccc([N+](=O)[O-])cc1)NCc1ccccc1,-38.9
3,COC(=O)c1ccc(NC(=O)CCS(=O)(=O)c2ccc(Br)cc2)cc1,28.8
4,O=C(CCC(=O)c1ccc(F)cc1)Nc1cccnc1,1.31
5,CSc1ccc(CC(=O)N2CCC(n3nccc3NC(=O)C3CC3)CC2)cc1,-8.47
6,COc1ccc(/C(N)=C/C(=O)C(C)(C)C)cc1,-5.64
7,O=C(NCc1ccccc1)c1ccc(Br)o1,8.67
8,Cc1nc(CC(=O)N2CCN(S(=O)(=O)c3ccccc3C#N)CC2)cs1,10.3
9,COc1ccc(CN2CCN(CCc3ccccc3)C(CCO)C2)cc1Cn1cncn1 (stereo not drawn),-35.8
10,CCOC(=O)C1=C(N)OC(CCl)=C(C#N)C1c1ccsc1 (stereo not drawn),8.35
11,COC(=O)c1ccc(CN2CCCC(C(=O)c3cc(F)ccc3OC)C2)cc1 (stereo not drawn),-68
12,O=C1NC(=O)/C(=C\c2ccccc2OCc2cccc([N+](=O)[O-])c2)N1,-5.66
13,COc1ccc(N2CCN(Cc3nc4cc(Cl)ccc4c(=O)[nH]3)CC2)cc1,13.4
14,COc1ccc(-c2nc(CN3CCN(Cc4cccc(Cl)c4)CC3)c(C)o2)cc1,-33.1
15,Cc1cc2nnc(SCC(=O)NCc3cccs3)n2c(N)n1,-8.37
16,CCn1cc(C(=O)NCC2CCCO2)c(=O)c2cc(S(=O)(=O)N3CCCCCC3)ccc21 (stereo not drawn),-51.3
17,Cc1cccc(C(=O)N2CCN(c3ccc([N+](=O)[O-])c(NCc4ccco4)c3)CC2)c1,-34
18,CN1CCN(CC(=O)Nc2ccccc2[N+](=O)[O-])CC1,-13.2
19,COc1cc2c(cc1OC)C(C1C(=O)CCCC1=O)N(C(=O)CCl)CC2 (stereo not drawn),14.1
20,COCc1cc(=O)[nH]c(Nc2nc(C)c3ccccc3n2)n1,-8.74
21,CCCCN(C)C1CCN(C(=S)Nc2ccc(OCC)cc2)CC1,-76.7
22,CC(C)CNc1c2c(nc3ccccc13)CCC2.Cl,-69.2

row,Compound,"hERG current change (%, negative = inhibition) at 10uM [%]"
1,CC(C)C(=O)NCCc1nc2ccccc2n1CCCOc1ccc(Cl)cc1,-41.7
2,Cc1cccc(CN2CCN(Cc3ccc(-n4cccn4)cc3)CC2CCO)n1 (stereo not drawn),-30.2
3,CCc1ccc(-c2nc(CSCC(=O)N3CCN(c4ccccn4)CC3)c(C)o2)cc1,-50.7
4,Cc1ccc2cc(CCNS(=O)(=O)c3ccc(F)cc3)c(=O)[nH]c2c1C,10.9
5,CSC1=N/C(=C\c2ccccc2C)C(=O)S1,23.9
6,CC1CCCN(CCCCOc2cccc(Br)c2)C1.O=C(O)C(=O)O (stereo not drawn),-69
7,COc1ccc(C2(C)ON(c3ccccc3C(F)(F)F)C2=O)cc1 (stereo not drawn),5.36
8,CC(C)Nc1nc(SC(C)C(=O)Nc2ccccc2)nc(N(C)C)n1 (stereo not drawn),-51.4
9,O=[N+]([O-])c1ccc(CNc2cccc(Cl)c2)s1,-28.3
10,Fc1ccc(-n2c(Cc3ccccc3)nnc2SCc2nc(-c3ccc(Cl)cc3)no2)cc1,-1.6
11,COc1ccc(CCNC(=O)C2CC3Cn4c(nc5ccccc54)C3N2C)cc1 (stereo not drawn),-8.64
12,CCOc1ccc(NS(=O)(=O)c2ccc(C(=O)NCC3(N4CCCCC4)CCCCC3)cc2)cc1,-11
13,CCOC(=O)N1CCC(n2c(SCC(=O)Nc3ccccc3OC)nc3ccccc3c2=O)CC1,-66.4
14,CCCN1CCN(C(=O)c2oc3ccccc3c2NC(=O)COc2ccc(OC)cc2)CC1,-79.5
15,O=C(CSc1nnc(COc2ccccc2)n1Cc1ccco1)c1ccc(F)cc1,-21.1
16,CCC(C)NS(=O)(=O)c1ccc(OCC(=O)Nc2ccc(F)cc2F)cc1 (stereo not drawn),-2.06
17,Cl.O=C(/C=C/c1cn(-c2ccccc2)nc1-c1ccc2c(c1)OCCO2)NCCCN1CCOCC1,-5.65
18,Cc1cc(C)cc(NC(=S)N2CCN(S(C)(=O)=O)CC2)c1,4.55
19,CC(=O)Cn1ncc(N2CCCCC2)c(Cl)c1=O,17.8
20,CN(C)c1cccc(C(=O)N2CCC(n3nccc3NC(=O)C3CCOC3)CC2)c1 (stereo not drawn),3.5
21,CCNc1nc(NCC)nc(N/N=C(\C)c2ccc(OC)cc2)n1,-14.1
22,CC(C)N(C(=O)CSc1ccc(S(=O)(=O)N2CCCCC2)cn1)C(C)C,-15.7

row,Compound,"hERG current change (%, negative = inhibition) at 10uM [%]"
1,O=C(CSc1nc2[nH]ncc2c(=O)[nH]1)Nc1cccc([N+](=O)[O-])c1,-19.2
2,CCOc1ccc(C(=O)Nc2ccc(N3CCCC3)cc2)cc1,3.89
3,CCN(CC)CCn1c2c(c(SCC(=O)Nc3ccc(C)c(F)c3)nc1=O)CCCC2,-70.1
4,COc1ccc(N2CCN(C(=O)c3cccc(Cn4cc(Cl)cn4)c3)CC2)cc1,-48
5,CCOc1ccccc1C(=O)N1CCC(C(=O)c2ccc(F)cc2)CC1,-25.2
6,CC(=O)Nc1nc(SCc2ccc(Cl)cc2Cl)n[nH]1,16.4
7,N#C/C(=C\c1cc2c(cc1Br)OCO2)c1ccc(C(=O)O)cc1,13.2
8,O=C(CNS(=O)(=O)c1ccc(Br)s1)N1CCN(c2ccc(F)cc2)CC1,-25.2
9,Cc1ccccc1CSc1nccn1-c1ccccc1,-8.94
10,Cc1[nH]nc2c1C1(CCN(Cc3ccccc3)CC1)C(C#N)=C(N)O2,-42
11,CN(C)CCCN(C(=O)c1ccc([N+](=O)[O-])s1)c1nc2cc3c(cc2s1)OCCO3.Cl,-71.3
12,Cc1ccc(C)c(CN2CCC(n3nccc3NC(=O)C3CCCC3)CC2)c1,-69.9
13,Cc1ccc(CNC(=O)CCN2C(=O)[C@@H]3Cc4ccccc4CN3C2=O)cc1,-40.5
14,COC(OC)c1ccc(C#N)c(SCc2ccccc2)n1,4.03
15,COc1ccc(NC(=O)C2=CC(c3ccco3)=NS(=O)(=O)N2C)cc1,0.0772
16,N#CCCN1CCN(Cc2cc(-c3ccccc3)ccc2O)CC1,-48.8
17,Cc1ccc(S(=O)(=O)N(C)C)cc1NC(=O)CSc1ncn[nH]1,3.1
18,CC(=O)Nc1ccc(CN2CCCC(CO)(Cc3cccc(Cl)c3)C2)cc1 (stereo not drawn),-39.2
19,CCOc1ccc(C2(C#N)CC[N+](C)(C)CC2)cc1.[Br-],2.83
20,CN1C(=O)N(C)C(=O)C2(Cc3cc([N+](=O)[O-])ccc3N3CCN(C(=O)c4ccccc4)CC32)C1=O (stereo not drawn),-65
21,N/C(=N\OC(=O)CCC1CCCCC1)c1ccc([N+](=O)[O-])cc1,-8.1
22,Cc1ccc(NC(=O)C2CCCN(C(=O)c3ccc(Cl)cc3)C2)cc1 (stereo not drawn),-33.4

row,Compound,"hERG current change (%, negative = inhibition) at 10uM [%]"
1,Cc1ccc(C(C)C)c(OCc2nn(CC(=O)c3ccc(OC(F)F)cc3)c3[n+]2CCCCC3)c1.[Br-],-72.5
2,Cc1c2ccccc2nc2ccccc12,-1.84
3,Cc1ccc(-c2[nH]ncc2CNCCc2cnn(-c3ccccc3)c2)cc1C,-66.4
4,Cc1cc(C)c2c(c1)c(C)cc1nnc(SCC(=O)c3cccs3)n12,-2.98
5,O=C(CSCc1ccccc1)Nc1ccc(F)c(F)c1,-3.2
6,Cc1ccccc1NC(=O)CC1c2ccccc2CC(C)(C)N1C (stereo not drawn),4.03
7,CCCNc1ncnc2sc(C)c(C)c12,-1.05
8,COc1ccc(C2N(c3cc(Cl)ccc3OC)C(=O)C3CCCN32)cc1OC (stereo not drawn),-4.91
9,C/C(=N/NC(=O)CN1CCN(Cc2ccccc2Cl)CC1)c1ccncc1,-65.4
10,Cc1cc(Br)c(S(=O)(=O)NCc2ccncc2)cc1C,7.87
11,CN(Cc1ccccc1NS(=O)(=O)c1ccc2ccccc2c1)C1CCCCC1.Cl,7.73
12,O=C(/C=C/c1ccc(Cl)cc1)NC1CCS(=O)(=O)C1 (stereo not drawn),-58.7
13,CCOC(=O)c1nn(-c2ccccc2)c(=O)cc1SC(C)C,-19.1
14,O=C(NC1CC(=O)N(c2ccc(Cl)cc2)C1)C1CC1 (stereo not drawn),-18.2
15,Brc1ccccc1-c1nc(-c2ccccc2)no1,5.04
16,O=C(O)c1cccc(CSc2nnc(Cc3ccccc3)o2)c1,-5.18
17,Cc1ccc(S(=O)(=O)NNC(=O)c2cnn(-c3ccccc3)c2-n2cccc2)cc1,-15
18,Cc1ccc(C(=O)Nc2cccc(C(F)(F)F)c2)cc1NC(=O)c1nccn1C,1.96
19,Cc1oc(-c2ccccc2F)nc1CS(=O)(=O)CC(=O)N1CCc2ccccc21,12.4
20,Cc1ccc(NC(=O)C2CCCN(S(=O)(=O)c3c(C)noc3/C=C/N(C)C)C2)cc1F (stereo not drawn),-1.44
21,COc1ccc(C(=O)NCc2ccc(N3CCN(C(=O)OC(C)(C)C)CC3)cc2)cc1,-12.7
